# In PubChem BioAssay:
# Molecular target: Focal adhesion kinase 1 (Homo sapiens) (UniProt Q05397)
# Test: PTK2 protein binding on printed compound slides – biochemical, small-molecule microarray, 635/667 nm fluorescence, BSA, DTT, primary screen (AID 1130);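 also: composite of spot emission at 667 nm and signal to noise over triplicate slides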
# Settings: 635 nm fluorescence, higher = more signal
# Sequence of Focal adhesion kinase 1 (Homo sapiens) (Q05397 whole entry, looked up): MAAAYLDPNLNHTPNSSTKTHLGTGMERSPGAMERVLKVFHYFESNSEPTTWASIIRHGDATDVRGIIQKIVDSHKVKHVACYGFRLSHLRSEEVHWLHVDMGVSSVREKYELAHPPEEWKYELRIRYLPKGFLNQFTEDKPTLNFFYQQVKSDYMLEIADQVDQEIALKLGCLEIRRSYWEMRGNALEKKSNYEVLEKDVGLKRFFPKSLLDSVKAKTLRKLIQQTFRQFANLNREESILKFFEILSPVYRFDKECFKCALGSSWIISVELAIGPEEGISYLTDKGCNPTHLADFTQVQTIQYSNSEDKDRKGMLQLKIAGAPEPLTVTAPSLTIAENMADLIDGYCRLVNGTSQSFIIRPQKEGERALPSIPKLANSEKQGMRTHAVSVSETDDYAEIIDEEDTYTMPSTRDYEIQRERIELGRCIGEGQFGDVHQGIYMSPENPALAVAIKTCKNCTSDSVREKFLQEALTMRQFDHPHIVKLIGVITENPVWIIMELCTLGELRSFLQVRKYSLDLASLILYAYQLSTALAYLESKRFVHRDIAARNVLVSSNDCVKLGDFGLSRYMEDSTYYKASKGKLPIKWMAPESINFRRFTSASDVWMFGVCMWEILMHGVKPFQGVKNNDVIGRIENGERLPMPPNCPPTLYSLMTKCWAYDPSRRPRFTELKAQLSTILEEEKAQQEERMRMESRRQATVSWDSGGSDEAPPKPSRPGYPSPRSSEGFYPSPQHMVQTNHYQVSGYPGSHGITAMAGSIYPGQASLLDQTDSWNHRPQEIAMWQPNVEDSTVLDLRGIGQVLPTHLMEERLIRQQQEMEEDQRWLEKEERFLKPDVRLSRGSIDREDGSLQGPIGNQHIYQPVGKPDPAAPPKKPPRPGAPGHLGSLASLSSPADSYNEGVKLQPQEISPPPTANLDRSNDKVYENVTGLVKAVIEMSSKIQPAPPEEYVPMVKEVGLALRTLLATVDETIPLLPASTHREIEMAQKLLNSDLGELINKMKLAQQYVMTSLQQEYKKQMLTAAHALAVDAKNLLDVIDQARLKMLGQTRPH
row,Structure (SMILES),composite z-score
1,C=C(/C(=C/C[C@H](OC(C)=O)c1ccc(CO)o1)c1cc(C(=O)OC)ccc1OC)C(C)C,-0.0384
2,[N-]=[N+]=Nc1ccccc1[C@H]1OC(c2ccc(OCCCO)cc2)=N[C@@]1(CCS(=O)(=O)c1ccccc1)C(N)=O,0.26
3,COc1cc2c(cc1OC)CN(C(=O)[C@@H]1[C@H]3C(=O)O[C@H](c4ccccc4)[C@H](c4ccccc4)N3[C@H](c3ccccc3OCCO)[C@@]13C(=O)Nc1ccc(C#CCCO)cc13)CC2,0.222
4,C[N+](C)(C)CCCCNC(=O)[C@@H]1C[C@@H]2C(=O)N[C@@H](Cc3ccccc3)C(=O)N2[C@@H]1c1cccc(OCCO)c1,-0.449
5,COCCOC(=O)N1C(=O)[C@@]2(c3cc(C#CCC(C(=O)OC)C(=O)OC)ccc31)[C@H](C(=O)Nc1nc3ccccc3s1)[C@H]1C(=O)O[C@H](c3ccccc3)[C@H](c3ccccc3)N1[C@@H]2c1ccccc1OCCO,0.714
6,CCC[C@@H]1C[C@@]1(CCC)[C@@H](NS(=O)(=O)c1cccc2cccnc12)c1ccc(Cl)cc1,0.249
7,C=CCNC(=O)[C@@H]1[C@H]2C(=O)O[C@H](c3ccccc3)[C@H](c3ccccc3)N2[C@H](c2ccc(O)cc2)[C@@]12C(=O)N(C(=O)OCCOC)c1ccc(C#CCNC(N)=O)cc12,1.23
8,COCCOC(=O)N1C(=O)[C@@]2(c3cc(C#CCCO)ccc31)[C@H](C(=O)N1CCCCCCC1)[C@H]1C(=O)O[C@H](c3ccccc3)[C@H](c3ccccc3)N1[C@@H]2c1ccc(OCCO)cc1,0.959
9,COC(=O)[C@@]1(CCC(=O)OC(C)(C)C)N=C(c2ccc(OCCCO)cc2)O[C@H]1c1ccccc1N=[N+]=[N-],0.723
10,CCCCCN1CC=CC23O[C@@H]4/C=C\CCC(C)OC(=O)C4[C@H]2C(=O)N(C(C)CO)[C@@H]3C1=O (stereo not given in full),-0.521
11,Cc1ccc(S[C@]2(C(=O)NC3CC3)CC(=O)N(Cc3ccccc3)[C@@H]2c2ccc(CO)cc2I)cc1,-0.557
12,O=C1NC(=O)C2C1C=CC(C(O)c1cccs1)N2Nc1ccc(Cl)cc1Cl (stereo not given),-0.0686
13,C=CCC(OC(C)=O)[C@@H]1[C@@H](N(Cc2ccc(-c3ccccc3)cc2)C(=O)c2cccc3ccccc23)c2cc(OCCCO)ccc2N1C(=O)c1ccc(-c2ccccc2)cc1 (stereo not given in full),0.0082
14,CCOC(=O)C[C@H]1[C@H](OC(=O)c2ccc(C(=O)c3ccccc3)cc2)[C@@H](NC(=O)c2ccccc2)c2cc(OCCCO)ccc2N1C(=O)c1ccc2ccccc2n1,0.281
15,COc1cc2c(cc1O)C(C1CC1)N(Cc1sc3ccccc3c1Cl)CC2 (stereo not given),-0.0249

# Test system: Fibrinogen (Alexa647-labelled)
# Test: Alexa647-fibrinogen binding to printed small molecules – biochemical, small-molecule microarray, 635/667 nm fluorescence, artefact control for SMM control-protein annotation, profiling panel (AID 1131);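 also: z-score merges 667 nm fluorescence with per-spot signal-to-noise over triplicate slides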
# Settings: fibrinogen-A647 binding fluorescence, higher = more signal
row,Structure (SMILES),composite z-score
1,COCCOC(=O)N1C(=O)[C@@]2(c3ccccc31)[C@H](c1ccc(O)cc1)N1[C@H](c3ccccc3)[C@H](c3ccccc3)OC(=O)[C@H]1[C@@H]2C(=O)Nc1nc2ccccc2s1,0.961
2,NC(=O)NCC#Cc1ccc2c(c1)[C@]1(C(=O)N2)[C@H](C(=O)Nc2nc3ccccc3s2)[C@H]2C(=O)O[C@H](c3ccccc3)[C@H](c3ccccc3)N2[C@@H]1c1ccccc1OCCO,0.764
3,COCCOC(=O)N1C(=O)[C@@]2(c3ccccc31)[C@H](c1ccccc1OCCO)N1[C@H](c3ccccc3)[C@H](c3ccccc3)OC(=O)[C@H]1[C@@H]2C(=O)N1CCN(c2ncccn2)CC1,0.64
4,COC(=O)[C@@]1(Cc2ccc(F)cc2)[C@H]2c3cc(C(=O)N4CCCC4)n(CCCNc4ncc(C(F)(F)F)cc4Cl)c3C[C@H]2CN1C(=O)c1ccccc1,0.817
5,CC(C)C[C@@H]1NC(=O)[C@@H]2C[C@H](C(=O)NCc3ccc(F)cc3)[C@H](c3cccc(OCCO)c3)N2C1=O,-0.373
6,C=CCC(OC(C)=O)[C@@H]1[C@@H](N(Cc2cc3ccccc3o2)C(=O)c2cccc3ccccc23)c2cc(OCCCO)ccc2N1C(=O)c1ccc(-c2ccccc2)cc1 (stereo not given in full),-0.827
7,C#C[C@H](O[Si](C#Cc1ccc(Oc2ccccc2)cc1)(C(C)C)C(C)C)c1ccccc1,0.385
8,O=C1N[C@@H](Cc2ccccc2)C(=O)N2[C@@H]1C[C@@H](C(=O)O)[C@H]2c1cccc(OCCO)c1,0.56
9,COCCCNC(=O)[C@@]1(C)c2ccccc2C(=O)N(C(C)C)[C@H]1c1ccc(CO)cc1,0.648
10,C=CCN1C(=O)[C@@]2(Cc3ccccc31)N=C(c1ccc(OCCCO)cc1)O[C@H]2c1ccccc1,0.039
11,CN(C)CCCCCCNC(=O)[C@H]1C[C@H]2C(=O)N[C@@H](CCCCN)C(=O)N2[C@H]1c1cccc(OCCO)c1,0.977
12,COc1cc2c(cc1OC)CN(C(=O)[C@H]1[C@@H]3C(=O)O[C@@H](c4ccccc4)[C@@H](c4ccccc4)N3[C@@H](c3ccc(O)cc3)[C@]13C(=O)Nc1ccccc13)CC2,0.253
13,C=CC1(C(=O)OC)CC=C(C(=O)OC)CC1 (stereo not given),0.862
14,CCCC=C(CCC)[C@@H](NC(=O)c1cccs1)c1ccc(C(F)(F)F)cc1,0.936
15,C=CCNC(=O)[C@@H]1[C@H]2C(=O)O[C@H](c3ccccc3)[C@H](c3ccccc3)N2[C@H](c2ccccc2OCCO)[C@@]12C(=O)N(C(=O)OCCOC)c1ccccc12,0.979
16,COC(=O)C[C@H]1O[C@]2(C(=O)N(C)c3ccccc32)[C@@H](C)[C@@H]1[Si](C)(C)F,0.209
17,C=CCOC(=O)[C@@H]1[C@H]2C(=O)O[C@H](c3ccccc3)[C@H](c3ccccc3)N2[C@H](c2ccc(OCCOC(=O)[C@@H]3C[C@@H]4C(=O)NCC(=O)N4[C@@H]3c3ccc(O)cc3)cc2)[C@@]12C(=O)Nc1ccc(I)cc12,0.342
18,COc1ccc(CCNC(=O)[C@@]2(C)c3ccccc3C(=O)N(C(C)C)[C@H]2c2ccc(CO)cc2)cc1,0.0931

row,Structure (SMILES),composite z-score
1,C=C(CC1([C@@H](NP(=O)(c2ccccc2)c2ccccc2)[C@H]2C[C@@H]2CCCC)CC1)c1ccccc1,0.746
2,COC(=O)[C@H](Cc1ccccc1)N1CC2=C[C@@H](C3CC3)n3c(=O)n(C)c(=O)n3[C@H]2[C@@H]1[C@@H](O)Cc1ccccc1,0.588
3,C=C(/C(=C/C[C@H](OC(C)=O)c1ccc(CO)o1)c1cc(C(=O)OC)ccc1OC)C(C)C,-1.25
4,[N-]=[N+]=Nc1ccccc1[C@H]1OC(c2ccc(OCCCO)cc2)=N[C@@]1(CCS(=O)(=O)c1ccccc1)C(N)=O,0.938
5,COc1cc2c(cc1OC)CN(C(=O)[C@@H]1[C@H]3C(=O)O[C@H](c4ccccc4)[C@H](c4ccccc4)N3[C@H](c3ccccc3OCCO)[C@@]13C(=O)Nc1ccc(C#CCCO)cc13)CC2,0.966
6,C[N+](C)(C)CCCCNC(=O)[C@@H]1C[C@@H]2C(=O)N[C@@H](Cc3ccccc3)C(=O)N2[C@@H]1c1cccc(OCCO)c1,-1.23
7,COCCOC(=O)N1C(=O)[C@@]2(c3cc(C#CCC(C(=O)OC)C(=O)OC)ccc31)[C@H](C(=O)Nc1nc3ccccc3s1)[C@H]1C(=O)O[C@H](c3ccccc3)[C@H](c3ccccc3)N1[C@@H]2c1ccccc1OCCO,0.965
8,CCC[C@@H]1C[C@@]1(CCC)[C@@H](NS(=O)(=O)c1cccc2cccnc12)c1ccc(Cl)cc1,0.285
9,C=CCNC(=O)[C@@H]1[C@H]2C(=O)O[C@H](c3ccccc3)[C@H](c3ccccc3)N2[C@H](c2ccc(O)cc2)[C@@]12C(=O)N(C(=O)OCCOC)c1ccc(C#CCNC(N)=O)cc12,0.746
10,COCCOC(=O)N1C(=O)[C@@]2(c3cc(C#CCCO)ccc31)[C@H](C(=O)N1CCCCCCC1)[C@H]1C(=O)O[C@H](c3ccccc3)[C@H](c3ccccc3)N1[C@@H]2c1ccc(OCCO)cc1,0.769
11,COC(=O)[C@@]1(CCC(=O)OC(C)(C)C)N=C(c2ccc(OCCCO)cc2)O[C@H]1c1ccccc1N=[N+]=[N-],0.942
12,CCCCCN1CC=CC23O[C@@H]4/C=C\CCC(C)OC(=O)C4[C@H]2C(=O)N(C(C)CO)[C@@H]3C1=O (stereo not given in full),-0.925
13,Cc1ccc(S[C@]2(C(=O)NC3CC3)CC(=O)N(Cc3ccccc3)[C@@H]2c2ccc(CO)cc2I)cc1,-0.394
14,O=C1NC(=O)C2C1C=CC(C(O)c1cccs1)N2Nc1ccc(Cl)cc1Cl (stereo not given),-0.868
15,C=CCC(OC(C)=O)[C@@H]1[C@@H](N(Cc2ccc(-c3ccccc3)cc2)C(=O)c2cccc3ccccc23)c2cc(OCCCO)ccc2N1C(=O)c1ccc(-c2ccccc2)cc1 (stereo not given in full),0.56
16,CCOC(=O)C[C@H]1[C@H](OC(=O)c2ccc(C(=O)c3ccccc3)cc2)[C@@H](NC(=O)c2ccccc2)c2cc(OCCCO)ccc2N1C(=O)c1ccc2ccccc2n1,0.788
17,COc1cc2c(cc1O)C(C1CC1)N(Cc1sc3ccccc3c1Cl)CC2 (stereo not given),0.762
